Most compounds without a hit are left out; they make up all but 1.2% or so of the library.
PKD1 inh: inhibitors of human PKD1 kinase; Q15139; PKD1 kinase fluorescence polarization assay; inhibition, % (test concentration not listed); actives 0.056% (n = 200,000); in the data active means inhibition above about 50%
Target sequence (Q15139 whole entry, looked up): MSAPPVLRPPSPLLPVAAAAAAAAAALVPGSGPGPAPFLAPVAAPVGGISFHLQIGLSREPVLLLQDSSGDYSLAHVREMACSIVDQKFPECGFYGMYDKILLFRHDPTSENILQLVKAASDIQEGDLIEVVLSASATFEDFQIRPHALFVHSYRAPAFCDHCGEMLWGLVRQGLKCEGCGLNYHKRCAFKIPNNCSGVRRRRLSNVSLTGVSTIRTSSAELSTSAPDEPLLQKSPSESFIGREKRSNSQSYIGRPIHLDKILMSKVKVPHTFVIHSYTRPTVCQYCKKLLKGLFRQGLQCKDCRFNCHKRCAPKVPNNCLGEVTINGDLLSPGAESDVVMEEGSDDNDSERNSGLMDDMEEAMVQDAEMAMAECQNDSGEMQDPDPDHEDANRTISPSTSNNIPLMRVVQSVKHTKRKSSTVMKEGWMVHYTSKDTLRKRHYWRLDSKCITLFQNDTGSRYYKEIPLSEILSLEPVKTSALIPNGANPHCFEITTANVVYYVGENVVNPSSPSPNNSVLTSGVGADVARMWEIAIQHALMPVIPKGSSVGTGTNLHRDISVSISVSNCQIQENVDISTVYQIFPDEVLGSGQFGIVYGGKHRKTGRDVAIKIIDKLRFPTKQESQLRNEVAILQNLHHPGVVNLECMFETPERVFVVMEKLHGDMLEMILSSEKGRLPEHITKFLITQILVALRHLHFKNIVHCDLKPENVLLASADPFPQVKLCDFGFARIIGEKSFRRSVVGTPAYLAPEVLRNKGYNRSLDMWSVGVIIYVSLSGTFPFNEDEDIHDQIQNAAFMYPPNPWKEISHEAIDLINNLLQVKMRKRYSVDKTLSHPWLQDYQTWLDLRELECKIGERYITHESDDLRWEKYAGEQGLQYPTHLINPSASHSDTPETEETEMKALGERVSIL
p97 ATPase inh: human p97 ATPase inhibition; P55072; recombinant p97 ATPase, Kinase-Glo ATP luminescence, 3 h; inhibition, % at 8 µM; actives 0.42% (n = 220,000); in the data active means inhibition above about 15%;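 further: 0% = DMSO vehicle and 100% = wells lacking enzyme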
Redox H2O2 prof: compounds producing H2O2 with reducing agent – biochemical, NIH compound library profiling, artefact control for MLSCN library redox annotation, primary screen; DTT-dependent redox cycling H2O2, phenol red/HRP absorbance; 100% = 100 µM peroxide control, 0% = buffer; actives 0.03% (n = 200,000); AID 878; activation, % at 10 µM;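 active means activation of at least 50% relative to the plate's high and low controls in the primary single-dose screen; inactive means activation below 50%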;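 further: compound incubated with DTT at 0.8 mM final as the reducing agent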
Furin inh: blocks human furin protease activity | P09958 | purified furin, fluorogenic substrate cleavage | inhibition, % at 20 µM or 30 µM | actives 0.061% (n = 220,000) | AID 463115; in the data active means inhibition above about 25%
UBC9 SUMO inh: blocks human SUMOylation mediated by UBC9 | inhibition, % at 35 µM | P63279 | actives 0.36% (n = 290,000) | AID 2006 | HTRF SUMOylation assay, SAE1/SAE2 + UBC9, in vitro; in the data active means inhibition above about 50%, passing the limit was not always enough
FAS TE block: inhibitors of human fatty acid synthase thioesterase domain. P49327. recombinant FAS-TE, OMFH fluorogenic substrate, fluorescence endpoint. inhibition, % at 15 µM. actives 0.67% (n = 360,000). AID 602261;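 active means compounds whose normalised, plate-corrected inhibition of enzyme fluorescence in the single-dose primary screen is 50% or more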;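 further: 0% = DMSO with enzyme and 100% = substrate without enzyme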
FAS-TE conf: confirmation of human fatty acid synthase thioesterase inhibitors. shares compounds with FAS TE block. recombinant FAS-TE, OMFH fluorogenic substrate, fluorescence. inhibition, % at 15 µM. actives 45% (n = 2,300). AID 624325;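 active means compounds inhibiting the enzyme by at least 50% at 15 µM in any one of the replicates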;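 further: 0% = enzyme with DMSO only and 100% = wells lacking enzyme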
The depositor's hits bear a star; . = not tested or not shown.

SMILES	PKD1 inh	p97 ATPase inh	Redox H2O2 prof	Furin inh	UBC9 SUMO inh	FAS TE block	FAS-TE conf
O=S(=O)(Nc1nccs1)c1ccc(Br)cc1	-4	1	0	-16	-10	-5	.
CS(=O)(=O)N1CCc2cc(-c3csc(NC(=O)Cc4ccccc4)n3)ccc21	6	-10	0	-7	-43	64*	58*
O=C1c2ccc(-c3ccc(F)cc3OCc3ccccc3)cc2S(=O)(=O)c2cccc(C(=O)N3CCN(c4ncc(Br)cn4)CC3)c21	.	.	.	.	.	20	.
COc1cc(OC)c2c(-c3ccccc3)cc(=O)oc2c1C(CC(=O)N1CCN(c2ccccc2)CC1)c1ccc(N(C)C)cc1 (configuration not stated)	.	.	.	-19	14	70*	14
CN1C[C@H](C(=O)N[C@]2(C)O[C@@]3(O)[C@@H]4CCCN4C(=O)[C@H](Cc4ccccc4)N3C2=O)CC2c3cccc4[nH]cc(c34)C[C@H]21 (some centres not stated)	.	.	.	.	.	56*	52*
CC(NC(=O)COC(=O)c1cc([N+](=O)[O-])ccc1N1CCOCC1)c1ccc(F)cc1 (configuration not stated)	.	.	.	.	.	82*	84*
O=C(NC1CCCCC1)c1ccc(-c2cn[nH]c2)c2ccoc12	.	.	.	.	.	-5	.
Cc1ccc(N2C(=O)N3[C@H](c4ccc(F)cc4)[C@@H]4C(=O)N(C5CCCCC5)C(=O)[C@@H]4[C@]3(C)C2=O)cc1	.	.	.	.	-1	18	.
C[C@H](NC(=O)c1nc[nH]c1C(=O)N[C@@H](Cc1ccccc1)C(=O)OC(C)(C)C)C(=O)OCc1ccccc1	.	.	.	.	-14	20	.
CCOC(=O)c1cc2c(=O)n3ccccc3nc2n(Cc2ccco2)c1=NC(=O)c1cccc(OC)c1	-8	7	-1	-15	26	8	.
O=C(N/C(=C\c1ccc([N+](=O)[O-])cc1)C(=O)N1CCOCC1)c1ccccc1	-2	6	0	-23	17	-1	.
CN(CCc1ccccc1)C(=O)c1ccc(NC(=O)Cc2cccc(NC(=O)C3CCN(S(=O)(=O)c4cccc([N+](=O)[O-])c4)CC3)c2)cc1	.	.	.	.	.	55*	9
Cc1ccc(S(=O)(=O)Nc2ccc3c(c2)C(=O)N([C@@H](C)CO)C[C@@H](C)[C@@H](CN(C)S(=O)(=O)c2ccccc2)OCCCC[C@H](C)O3)cc1	.	.	.	.	.	79*	-2
O=C(NN=C1C2CC3CC(C2)CC1C3)c1ccncc1	-3	-1	-3	-22	19	-1	.
CNC(=O)c1[nH]cnc1C(=O)N[C@@H](CCCCNC(=O)OC(C)(C)C)C(=O)OC(C)(C)C	4	-2	1	-28	-10	7	.
O=C(Nc1ccc(Cc2ccncc2)cc1)c1cccc([N+](=O)[O-])c1	3	-5	-1	-3	11	66*	70*
O=C(N/N=C/c1cccc(Cl)c1)C1CCCC1	.	.	.	.	13	-1	.
NC(=O)CC1(c2ccccc2)CCCCC1	.	.	.	.	.	-6	.
Cc1ccc(N=CC2=C(O)CC(C)(C)CC2=O)nc1	5	-8	0	18	16	-7	.
Cc1cc(C)c(S(=O)(=O)NC2CC3CCC2C3)c(C)c1 (configuration not stated)	.	.	.	.	0	10	.
CC1CCCCN1C(=O)COC(=O)c1cc([N+](=O)[O-])ccc1N1CCOCC1 (configuration not stated)	.	.	.	.	.	54*	57*
O=C1c2ccccc2S(=O)(=O)c2cc(C(=O)N3CCN(c4c(Cl)cncc4Cl)CC3)ccc21	.	.	.	.	.	62*	21
NC(Cc1ccc(C(F)(F)F)cc1)c1csc(Nc2cc(NCc3ccco3)ncn2)n1 (configuration not stated)	.	.	.	.	.	-7	.
COc1cc(C2NCC(c3ccc(Cl)cc3Cl)c3c2[nH]c2ccccc32)cc(OC)c1OC (configuration not stated)	-7	0	0	-10	-52	66*	27
O=C(CSc1ncnc2c1cnn2-c1ccccc1)NC1CCCC1	.	.	.	.	.	61*	55*
CCOC1=C2[C@H](c3ccc(Cl)cc3)N(S(=O)(=O)c3ccc(C)cc3)C[C@H]2n2c(=O)n(-c3ccccc3)c(=O)n2C1	.	.	.	.	.	56*	13
